According to ChEMBL document CHEMBL3988442, “University of Dundee, Small-Polar-MMV Screening Library” (2021):

Target: T1, Aspartate--tRNA(Asp/Asn) ligase (Mycobacterium tuberculosis (strain ATCC 25618 / H37Rv)) (UniProt P9WFW3); also: in the data most compounds retested in dose-response had high values
T1 sequence (whole entry): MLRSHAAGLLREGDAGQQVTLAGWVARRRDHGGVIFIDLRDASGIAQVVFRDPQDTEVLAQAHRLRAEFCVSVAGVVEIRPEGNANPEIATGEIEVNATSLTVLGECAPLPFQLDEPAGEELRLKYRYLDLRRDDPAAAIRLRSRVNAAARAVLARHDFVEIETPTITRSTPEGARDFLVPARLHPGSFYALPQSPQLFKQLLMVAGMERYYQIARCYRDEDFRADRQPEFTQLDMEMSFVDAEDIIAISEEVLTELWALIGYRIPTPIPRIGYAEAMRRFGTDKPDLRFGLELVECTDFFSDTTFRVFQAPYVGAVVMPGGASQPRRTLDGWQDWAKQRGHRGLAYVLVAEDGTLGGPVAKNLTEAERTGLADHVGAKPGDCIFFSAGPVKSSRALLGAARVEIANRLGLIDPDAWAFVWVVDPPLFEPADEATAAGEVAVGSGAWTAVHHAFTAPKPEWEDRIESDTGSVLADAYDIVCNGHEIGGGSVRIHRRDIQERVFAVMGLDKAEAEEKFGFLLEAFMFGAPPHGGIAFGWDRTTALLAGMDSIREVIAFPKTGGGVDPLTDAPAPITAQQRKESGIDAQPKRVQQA
Test: Assay for Asp RNA synthetase-1 from Mycobacterium tuberculosis
Assay type: functional
Design: scale not given: direction of the effect not stated beside the values
Conditions: 30 µM

Structure (SMILES)	Percent Effect [%]
CSc1cccc(CN(C)C(=O)C2CC(=O)N(CCN(C)C)C2)c1 (stereo not given)	-2.59
CSCc1nc(C(C)(C)NC(=O)OC(C)(C)C)no1	-0.954
O=C(O)C(c1ccc2c(c1)OCCO2)N1CCCCCC1 (stereo not given)	-3.23
CN(Cc1ncc[nH]1)CC(c1cccs1)N1CCOCC1 (stereo not given)	-3.41
COc1ccccc1CN(C)c1nccc(-c2cn(C)nc2C)n1	-1.34
COC(=O)CCN1CCCC1c1cccc2c1OCCO2 (stereo not given)	-1.34
Cc1ccc(CNCc2nnc3n2CCCC3C(F)(F)F)o1 (stereo not given)	0.425
O=C(COc1cccc(Br)c1)N1CCN(c2nccs2)CC1	1.41
COC1COC2(CCN(Cc3ccccc3Cl)CC2)C1 (stereo not given)	3.77
Cc1cc(S(=O)(=O)N2CCCc3cc(F)cc(F)c32)sc1C(=O)O	-0.908
N#Cc1cccc(CS(=O)(=O)NCC(O)Cc2ccccc2)c1 (stereo not given)	-0.908
Cc1ccc(N2CCCC(N(C)Cc3cc(C)no3)C2)nn1 (stereo not given)	-1.94
COc1cccc(CN(C)C(=O)CN2CCN(c3nccn3C)CC2)c1	2.95
CC(C)c1nccn1C1CCCN(C(=O)c2cnc[nH]2)C1 (stereo not given)	-0.983
Cc1nn(CCn2ccnc2-c2cc3n(n2)CCCNC3)c(C)c1Cl	-0.0115
COc1ccccc1CCN(C)C(=O)NC(C)c1nncn1C (stereo not given)	-4.13
CCOC1CCN(C(=O)c2c(Cl)c3ccccc3n2C)CC1	-2.01
Cc1nn(C)cc1C(=O)N1C[C@H]2CC[C@@H]1CN(S(=O)(=O)N(C)C)C2	1.62
CC(C)c1nc2c(n1C)CCN(CC(=O)Nc1nccs1)C2	-1.5
CCc1ccsc1C(=O)N1CCN(C(=O)CC(F)(F)F)CC1	-0.116

Structure (SMILES)	Percent Effect [%]
Cc1nn(CCO)c(C)c1CNC1CCC(C)(C)c2ccccc21 (stereo not given)	-0.793
CN(CCO)Cc1nnc(C2CCN(C3CCCCC3)CC2)n1C	4.1
CC(C)n1ncc2cc(NC(=O)N3CCC(N4CCCC4)C3)cnc21 (stereo not given)	-5.1
CCSCCC(=O)Nc1ncn(Cc2cccnc2)n1	-2.31
Cc1ncc2c(n1)CN(Cc1noc(C3CC3)n1)CC2	0.182
Cc1cc(N2CCN(Cc3ccc(-c4cc[nH]n4)o3)CC2)cc(C)n1	0.126
COc1ncccc1NC(=O)N1CCC(CNC(C)=O)CC1	-1.39
CSc1cccc(CNC(=O)C2CC(=O)N(CCN(C)C)C2)c1 (stereo not given)	2.84
Cc1cc(C)nc(N2Cc3cnn(Cc4ccc(F)cc4)c3C2)n1	-2.29
CCCC(=O)NCc1cc(Br)c(OC)c(OC)c1	-0.862
O=C(Cc1ccc2c(c1)OCCO2)N1CCCC(n2cccn2)C1 (stereo not given)	-1.07
Cc1cc(F)ccc1CN1CCC(O)(CN2CCCCC2)C1 (stereo not given)	-0.747
Cc1cc(C(=O)NC2CCCN(c3ccccc3)C2=O)on1 (stereo not given)	0.287
Cc1cnn(Cc2cc(F)ccc2F)c1NC(=O)NC1CC1	-1.44
OC(COCc1ccc(Cl)cc1)CN1CCC(c2ccn[nH]2)CC1 (stereo not given)	-1.57
CC(C)CN1CCCn2nc(CNC(=O)CCCc3cn[nH]c3)cc2C1	-0.885
CN(Cc1ccccc1)C1(C(=O)O)Cc2ccccc2C1	-1.53
CC(C)c1ncc(CN2C[C@@H](CN3CCC(CO)CC3)[C@@H](CO)C2)cn1	-1.92
O=C(NCC(F)(F)F)NC1CCCc2c1cnn2CCO (stereo not given)	-1.62
CCC(=O)NCc1cc(Br)c(OC)c(OC)c1	-1.55

Target: Shiga toxin 2 (Escherichia coli O157:H7) (UniProt P09385+P09386)
Test: E. coli 0.157:H7 Shiga Toxin SOP - stx2 screening assay
Assay type: functional
Design: scale not given: direction of the effect not stated beside the values
Conditions: 30 µM

Structure (SMILES)	Percent Effect [%]
CN(Cc1ncc[nH]1)CC(c1cccs1)N1CCOCC1 (stereo not given)	4.34
COC1COC2(CCN(Cc3ccccc3Cl)CC2)C1 (stereo not given)	-11.8
CC(C)c1nccn1C1CCCN(C(=O)c2cnc[nH]2)C1 (stereo not given)	-3.33
COc1ccccc1CCN(C)C(=O)NC(C)c1nncn1C (stereo not given)	1.17
CC(C)c1nc2c(n1C)CCN(CC(=O)Nc1nccs1)C2	26
CCc1ccsc1C(=O)N1CCN(C(=O)CC(F)(F)F)CC1	-16.6
CC(C)n1ncc2cc(NC(=O)N3CCC(N4CCCC4)C3)cnc21 (stereo not given)	-51.5
Cc1ncc2c(n1)CN(Cc1noc(C3CC3)n1)CC2	-46.9
O=C(Cc1ccc2c(c1)OCCO2)N1CCCC(n2cccn2)C1 (stereo not given)	10.8
OC(COCc1ccc(Cl)cc1)CN1CCC(c2ccn[nH]2)CC1 (stereo not given)	-33
